This is a sample that favours compounds with a hit; in the whole collection about 11% have one here.
SW480 rereplic = A quantitative high throughput screen for small molecules that induce DNA re-replication in SW480 colon adenocarcinoma cells; SW480 DNA re-replication, Hoechst DNA content imaging, 48 h; Potency, µM (series often up to 46.1 µM), without a hit: at the highest dose re-replication activation, usual class: activators; actives 1.8% (n = 340,000); further: potency means the concentration at half of the fitted maximal effect; % of control where 0% means no effect; nearly all actives have a fitted effect of over 55% in size
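First, 250 cells per well were seeded. Next, compound or vehicle (23 nL) was pinned in, plates sat 48 hr at 37 C. Finally Hoechst was added for 40 min before fluorescence scanning.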
IL-1B inflam inh = qHTS for Inhibitors of Inflammasome Signaling: IL-1-beta AlphaLISA Primary Screen | THP-1 LPS/ATP IL-1B secretion, AlphaLISA, 16 h; active compounds read low | activity change, % at 57.5 µM | actives 4.7% (n = 360,000); in the data active means activity change below about -50%; inconclusive means mostly about -30% to -49%; further: on the % scale 0 is the no-effect control and ±100 the full control effect
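Secreted IL-1B measured by AlphaLISA bead assay after 16 h compound exposure of THP-1 cells; compounds (final up to 57.5 uM) added 1 h before LPS (250 ng/mL) and ATP (1.25 mM) stimulation; lower signal means less secretion.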
MCF10A rerep = A quantitative high throughput screen for small molecules that induce DNA re-replication in MCF 10a normal breast cells. MCF 10A DNA re-replication, Hoechst nuclear intensity, 48 h. Potency, µM (highest dose often 46.1 µM), inactives show top-dose activity, positive = re-replication, hits mostly activators. actives 2.9% (n = 350,000). AID 624296, 2012; further: potency means the concentration at half of the fitted maximal effect; % of control where 0% means no effect; nearly all actives have a fitted effect of over 50% in size
Gal4-VP16 FLuc = VP16 counterscreen qHTS for inhibitors of ROR gamma transcriptional activity; actives 3.5% (n = 310,000); AID 2546, 2010; Potency, µM (top dose mostly 53.6 µM), for the others: top-dose activity, negative = inhibition, hits mostly inhibitors; Drosophila S2 Gal4-VP16 UAS-luciferase, luminescence, 20 h;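 further: Gal4-VP16 expression switched on by copper sulfate through the metallothionein promoter; potency means the concentration at half of the fitted maximal effect; on the % scale 0 is the no-effect control and ±100 the full control effect; nearly all actives have a fitted effect of over 50% in size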
RORg inh = qHTS for inhibitors of ROR gamma transcriptional activity | AID 2551, 2010 | actives 5.4% (n = 310,000) | Potency, µM (series often up to 53.6 µM), inactives show at the highest dose activity change, negative = inhibition, actives largely listed as inhibitors | Drosophila S2 Gal4-RORgamma UAS-luciferase reporter, 20 h | Nuclear receptor ROR-gamma (Mus musculus), P51450; further: potency means the concentration at half of the fitted maximal effect; on the % scale 0 is the no-effect control and ±100 the full control effect; nearly all actives have a fitted effect of over 60% in size
Target sequence (P51450 whole entry, looked up, the tested form may be a part): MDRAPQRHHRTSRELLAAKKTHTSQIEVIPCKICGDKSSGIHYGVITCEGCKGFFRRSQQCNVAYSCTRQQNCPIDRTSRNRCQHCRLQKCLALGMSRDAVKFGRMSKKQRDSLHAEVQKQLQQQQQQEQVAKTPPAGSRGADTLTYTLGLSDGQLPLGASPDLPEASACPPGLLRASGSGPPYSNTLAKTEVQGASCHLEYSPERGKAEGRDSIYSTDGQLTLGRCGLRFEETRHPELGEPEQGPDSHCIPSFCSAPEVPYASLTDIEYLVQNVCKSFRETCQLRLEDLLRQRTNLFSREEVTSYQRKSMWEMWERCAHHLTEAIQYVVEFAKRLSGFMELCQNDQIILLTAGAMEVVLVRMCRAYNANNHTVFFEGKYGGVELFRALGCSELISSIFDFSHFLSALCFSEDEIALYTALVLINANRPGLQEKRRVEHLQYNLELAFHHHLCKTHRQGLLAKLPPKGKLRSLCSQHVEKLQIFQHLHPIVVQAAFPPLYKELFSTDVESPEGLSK
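Luminescence from a UAS-regulated Photinus luciferase reporter in stably transfected Drosophila Schneider cells is measured; decreased signal marks ROR gamma inhibition. Fusion expression is induced by 700 uM copper sulfate for 20 hr.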
* marks the source's active call; other numbers are inactive results; i = inactive; ? = inconclusive; / = not tested or not shown. Unless noted, the call rests on the fitted dose curve; in most records, active means well fitted curve in the direction sought with a large enough effect; inconclusive means small, poorly fitted or top-dose-only effect, or another doubt; inactive means no such curve, though single readings can be large; an effect the other way counts as inactive or inconclusive.

SMILES	SW480 rereplic	IL-1B inflam inh	MCF10A rerep	Gal4-VP16 FLuc	RORg inh
CC(C)C[C@H]1CN([C@@H](CC(C)C)CN2CCC[C@H]2CN2C(=O)C(=O)NC[C@@H]2Cc2ccc(O)cc2)C(=O)C(=O)N1CC1CCCCCC1	/	-52*	/	/	/
CC1(C)C=Cc2cc(-c3coc4cc(O)cc(O)c4c3=O)cc(O)c2O1	-9%	4	15µM*	/	/
C=CCn1c(-c2ccc(Cl)cc2)c[nH]c1=S	?	10	18%	2.8µM*	2µM*
C=CCn1c(O)c(N=NC(=S)Nc2ccccc2F)c2ccccc21	-53%	77	-13%	1.8µM*	0.79µM*
CCc1nc2ccc(C(=O)NCCCn3ccnc3)cn2c1N(C)Cc1ccc(N(C)C)cc1	/	-20	/	/	/
O=C(COC(=O)COc1ccccc1)Nc1ccc(Br)cc1Br	-4%	-3	2%	/	/
CNC(=O)[C@]1(C)C[C@H]1[C@H](NC(=O)[C@]1(C)C[C@H]1[C@H](NC(=O)OCc1ccccc1)c1ccccc1)c1ccccc1	/	/	/	13%	28%
CC1CCN(C(=O)c2[nH]cnc2C(=O)NC2CCN(C(=O)OC(C)(C)C)CC2)CC1	0%	-12	41%	/	/
CCCCNC(=O)NS(=O)(=O)c1ccc(CO)cc1	/	/	/	-5%	-14%
COc1ccc(C(C)NC(=S)NCc2ccc(F)cc2)cc1OC (configuration not stated)	?	i	8%	?	13µM*
O=C(Nc1ccc(N2CCOCC2)c(Cl)c1)c1cccnc1	-2%	-15	-1%	17%	12%
C=CCOc1ccc(C2C(C#N)=C(N)N(Nc3ccccc3)C3=C2C(=O)CCC3)cc1OC (configuration not stated)	?	14	23µM*	-1%	?
CC1CCCC(NC(=O)COC(=O)CCC2CCCC2)C1C (configuration not stated)	0%	-5	-1%	0.56µM*	-6%
Cc1c(C(=O)NN2CCOCC2)oc2c1ccc1ccccc12	1%	-71*	-28%	-5%	-32%
CCc1ccc(OCCn2ccnc2)cc1	-2%	-1	0%	-7%	-12%
CCOC(=O)[C@]12CCC=C1N(Cc1ccc3c(c1)OCO3)C(=O)[C@H](CC(=O)NCCc1ccccc1OC)C2	/	0	/	/	/
Cc1cnc(NC(=O)COc2ccccc2Cl)s1	-2%	11	0%	7.9µM*	7.1µM*
CC[C@H](C)[C@@H]1NC(=O)[C@H]([C@@H](C)CC)NC(=O)[C@@H](CC(C)C)NC(=O)[C@H](Cc2ccccc2)NC(=O)[C@H](Cc2ccccc2)NC(=O)[C@@H]2CCCN2C(=O)[C@@H]2CCCN2C(=O)[C@H](C(C)C)NC(=O)[C@H](CC(C)C)NC1=O	?	-15	21µM*	/	/
CCCCCCCCNc1ncnc2[nH]ncc12	11%	-6	?	/	/
C=CCCC(=O)Nc1ccc(Br)cn1	16µM*	-14	9.2µM*	-19%	6%
CCCCCn1c(=S)[nH]c2cc(C(=O)N3CCCC3)ccc2c1=O	-3%	28	0%	14%	3.2µM*

Screens deposited in PubChem by National Center for Advancing Translational Sciences (NCATS).
